Hits are enriched below; roughly 3.5% of the tested compounds scored in any of these assays.
TEAD-YAP inh: TEAD-YAP interaction inhibition; HEK-TIYL cells, TEAD-Gal4/YAP UAS-luciferase luminescence; inhibition, % at 9.12 µM; 640,000 compounds, 1.4% hits; AID 1259422; in the data active = inhibition above about 32%;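 note: 0% = median of test compound wells and 100% = reference inhibitor wells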
MITF primary: human MITF inhibition, primary screen | AlphaScreen MITF homodimerization, bead proximity signal | AID 1259374 | 650,000 compounds, 0.91% hits | inhibition, % at 2.6 µM; in the data active = inhibition above about 50%;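 note: 0% = vehicle wells with protein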
GPR151 ag: human GPR151 activation. 650,000 compounds, 1% hits. Q8TDV0. PathHunter beta-arrestin GPR151 cells, luminescence. activation, % at 11.2 µM; in the data active = activation above about 4.9%;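 note: 0% = median of compound wells and 100% = cells with positive control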
FBW7 activator: activators of human E3 ligase FBW7; Q969H0; AlphaScreen FBW7–phospho-cyclin E peptide binding, activator screen; normalized activity (activation), % at 26.1 µM; 650,000 compounds, 0.13% hits; AID 1259310; in the data active = normalized activity above about 1.9%;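 note: purified mutant Fbw7 with reduced substrate affinity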
Target sequence (Q969H0 whole entry, looked up): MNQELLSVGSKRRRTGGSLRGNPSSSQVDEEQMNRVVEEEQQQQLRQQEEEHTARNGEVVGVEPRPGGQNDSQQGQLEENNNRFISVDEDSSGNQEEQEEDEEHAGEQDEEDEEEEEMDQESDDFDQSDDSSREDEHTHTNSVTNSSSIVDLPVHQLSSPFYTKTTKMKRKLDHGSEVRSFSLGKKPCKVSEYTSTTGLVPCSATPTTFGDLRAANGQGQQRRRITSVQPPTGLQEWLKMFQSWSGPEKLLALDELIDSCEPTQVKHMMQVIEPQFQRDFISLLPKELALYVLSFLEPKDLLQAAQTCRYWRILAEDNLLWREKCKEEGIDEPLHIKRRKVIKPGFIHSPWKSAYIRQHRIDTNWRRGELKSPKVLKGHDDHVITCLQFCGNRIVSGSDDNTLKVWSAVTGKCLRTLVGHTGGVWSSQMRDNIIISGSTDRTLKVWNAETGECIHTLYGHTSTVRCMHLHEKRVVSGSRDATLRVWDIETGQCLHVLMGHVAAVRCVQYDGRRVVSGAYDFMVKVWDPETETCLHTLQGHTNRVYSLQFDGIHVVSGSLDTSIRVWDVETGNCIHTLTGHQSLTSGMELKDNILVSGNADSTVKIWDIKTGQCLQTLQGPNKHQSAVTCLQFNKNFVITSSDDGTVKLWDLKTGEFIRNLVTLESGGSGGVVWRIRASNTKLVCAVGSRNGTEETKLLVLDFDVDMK
* hit, by the source's call.

SMILES	TEAD-YAP inh	MITF primary	GPR151 ag	FBW7 activator
COc1ccc2cc3c(N)[nH]nc3nc2c1	80*	1	0	0
COc1ccc(S(=O)(=O)Nc2cccc(-c3ccc(N4CCCCC4)nn3)c2)cc1C	46*	-10	-3	0
CC1=CC(C)(C)N(S(=O)(=O)c2ccc(Br)cc2)c2ccc(C)cc21	58*	-12	0	0
Cc1ccc(-c2cc(C(F)(F)F)n3ncnc3n2)cc1	-10	1	3	0
O=[N+]([O-])c1ccc(OCCSc2ncccn2)cc1	-78	0	-1	0
O=C(CNC1CCCCC1)Nc1c2c(nc3c1CCC3)CCC2	-7	40	0	0
Cc1ccc(NC(=O)c2sc3ncnc(N4CCCCC4)c3c2C)c(Br)c1	-2	7	4	0
Cc1cccc(NC(=O)c2ccc(F)c(S(=O)(=O)NCc3ccc(F)cc3)c2)c1	2	-1	-3	0
CC(Oc1ccc(Br)cc1)C(=O)Nc1ccccc1 (stereo not drawn)	1	-16	-1	0
CC1CCc2sc(NC(=O)c3cc(Cl)ccc3[N+](=O)[O-])c(C#N)c2C1 (stereo not drawn)	51*	9	-1	0
O=C(c1ccc2c(=O)n(-c3ccccc3)c(=S)[nH]c2c1)N1CCOCC1	-5	-2	-1	0
COC(=O)c1ccc(NC(=O)c2ccc(C)cc2Cl)cc1	-26	8	-1	0
Cn1c(SCc2cn3cc(Cl)ccc3n2)nc2ccccc21	-1	2	-2	0
Cc1nonc1OCCCNc1ccc([N+](=O)[O-])cc1	17	4	-1	1
CCc1ccc(-c2cc(C(=O)N3CCN(c4ncccn4)CC3)c3ccccc3n2)s1	33*	-14	1	0
Nc1ccc2c(c1)OC1(CCCC1)O2	94*	11	-1	-1
Cc1ccccc1Nc1nc(Cl)c(C=O)s1	40*	6	0	0
CCOC(=O)c1ccc(NC(=O)c2cccc(S(=O)(=O)N(CC)CC)c2)cc1	43*	5	1	0
COc1ccc(/C=C(/C#N)c2cccc(F)c2)c(OC)c1	43*	-3	-1	0
CC(C)NC(=O)Cc1c(C(=O)O)n(C)c2ccccc12	7	-3	1	0
COc1ccc(C2C(C(C)=O)=C(C)N=c3s/c(=C/c4ccc(OCc5cccc6ccccc56)cc4)c(=O)n32)cc1 (stereo not drawn)	5	3	1	0
O=C(Nc1ccccc1N1CCN(c2ccc(F)cc2)CC1)c1ccncc1	12	8	0	0
CCn1c(SCC(=O)Nc2ccc(C)c(Cl)c2)nc2c1c(=O)n(C)c(=O)n2C	3	10	1	1.9*
O=C(Nc1ccccc1Br)c1cc([N+](=O)[O-])ccc1N1CCOCC1	50*	-9	1	0
CC1=NOC(=O)/C1=C/c1ccc(OCc2ccc(Cl)cc2)cc1	-42	56*	-2	0
SMILES	TEAD-YAP inh	MITF primary	GPR151 ag	FBW7 activator
c1cc(Nc2ccc(N3CCOCC3)cc2)nc(NCc2ccc3c(c2)OCO3)n1	38*	6	1	0
Cc1ccc(S(=O)(=O)Oc2ccccc2/C=N/NC(N)=S)cc1	61*	-7	3	0
CC1(C)Oc2ccc(C(=O)NC3CCCC3)cc2N(CC(=O)Nc2ccccc2)C1=O	9	-23	3	0
O=C(O)CCCN(Cc1ccc(Cl)cc1)S(=O)(=O)c1ccc(Br)cc1	-3	8	-1	0
CCOC(=O)c1ccccc1NC(=O)c1cccc(Br)c1	3	-6	2	0
CN1CCN(C(=O)Cn2ncn3nc(-c4cccs4)cc3c2=O)CC1	-3	4	5	0
CCS(=O)(=O)C1=NN2C(=N)/C(=C\c3ccc(C)o3)C(=O)N=C2S1	-5	0	2	0
Oc1c(C(c2ccccn2)N2CCN(c3ccccn3)CC2)ccc2cccnc12 (stereo not drawn)	-4	83*	-1	-2
Cc1nc(NCc2cccc(-c3ccco3)c2)sc1-c1ccn(C2CCOC2)n1 (stereo not drawn)	-2	7	-1	0
O=C(Nc1nccs1)c1cc2ccccc2o1	58*	-7	-9	0
COc1ccccc1NC1=C(N2CCCCC2)C(=O)c2ccccc2C1=O	62*	-2	2	0
COc1cc2c(c(OC)c1OC)-c1ccc(OC)c(=O)cc1[C@@H](NC(C)=O)CC2	58*	16	-1	0
COC(=O)c1ccc(S(=O)(=O)N2CCCc3ccccc32)cc1	62*	-12	2	0
CCN(CC)c1nc2c(c(=O)n(C)c(=O)n2C)n1CC(=O)c1ccc(OC)cc1	6	4	1	0
COc1cccc(S(=O)(=O)Nc2ccc3c(c2)OCCO3)c1	33*	1	0	0
CCOC(=O)C1CCCN(Cc2ccc(O)cc2)C1 (stereo not drawn)	-6	19	0	0
O=C(CSc1ccccc1)Nc1cccc(F)c1	-48	4	-1	0
CN(C)S(=O)(=O)c1cccc(C(=O)Nc2cccc(O)c2)c1	58*	-10	0	0
c1ccc(Nc2nc(N3CCc4ccccc4C3)nc3c2ncn3C2CCCCC2)cc1	32*	15	-1	0
Cc1c(C(=O)N2CCN(c3cccc(Cl)c3)CC2)sc2nc[nH]c(=O)c12	48*	-9	0	0
CC(=O)N1CCc2c(sc(NC(=O)CSc3ccccc3)c2C(N)=O)C1	-5	13	4	0
COc1ccc(C)cc1-n1nnnc1SCC(=O)c1[nH]c(C)c(C(C)=O)c1C	33*	12	0	0
Cc1csc(NC(=O)CSc2nnc(-c3cccnc3)n2-c2ccccc2C)n1	62*	-2	1	0
CCN(CC)C(=O)c1ccc2nc(NC(=O)c3ccc([N+](=O)[O-])cc3)sc2c1	84*	12	0	0
O=C(NN1C(=O)CSC1=S)C(=O)NN1C(=O)CSC1=S	-7	64*	1	0
SMILES	TEAD-YAP inh	MITF primary	GPR151 ag	FBW7 activator
COc1cccc(-n2cc(C(=O)N3CC=C(c4ccccc4)CC3)c3ccccc3c2=O)c1	4	-2	2	0
OC(CNCc1ccccc1F)c1ccccc1 (stereo not drawn)	-9	6	-1	0
COCCN(CCOC)S(=O)(=O)c1ccc(C(=O)Nc2nc(-c3ccc(OC)cc3)cs2)cc1	1	-7	-1	0
CCN1CCC(NCc2ccccc2C(F)(F)F)CC1	6	-2	1	0
Nc1ccc(-c2nc3ccc(O)cc3[nH]2)cc1	77*	-9	-5	0
COCCN(CCOC)Cc1c(C)[nH]c2ccc(C)cc2c1=O	-9	11	-1	0
c1ccc(N2CCN(c3nc(NC4CC4)c4ncn(-c5ccsc5)c4n3)CC2)nc1	49*	0	1	0
COc1ccc(-c2nc3ncnc(NCCc4ccc(O)cc4)c3[nH]2)cc1	59*	11	2	0

Screens (PubChem BioAssay)
